Assay outcomes as filed in PubChem BioAssay.
tim23-1 inh – growth inhibitors of tim23-1 mutant yeast, primary screen, luminescence, uHTS. S. cerevisiae tim23-1 growth, BacTiter-Glo luminescence, 24 h. inhibition, % at 20 µM. hit rate 1.3% among 330,000. AID 463212, 2010;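 active = growth inhibition of the mutant yeast at or above 50%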;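 note: temperature-sensitive mutant grown at 25 °C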
tim10-1 inh – growth inhibitors of tim10-1 mutant yeast, primary screen, luminescence, uHTS; S. cerevisiae tim10-1 ts strain growth, BacTiter-Glo, 24 h; inhibition, % at 20 µM; hit rate 2.2% among 330,000; AID 463190, 2010;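 active = inhibition of at least 40%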;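 note: mutant grown at 25 °C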
PfHsp90 set2 – growth inhibition of PfHsp90-expressing yeast, primary screen, antimalarial PfHsp90 inhibitor project, S. cerevisiae, BacTiter-Glo luminescence, single point, set 2; hit rate 0.32% among 310,000; AID 504621, 2011; BacTiter-Glo ATP, 48 h; yeast lacking PDR1 and PDR3 efflux regulators; inhibition, % at 9.4 µM;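 active = every replicate shows inhibition above about 80%, whatever the replicate mean, limit read from the data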
SKKanGAS inh – S. pyogenes SKKanGAS growth inhibitors in kanamycin, primary screen, streptokinase expression inhibitor project, SKKanGAS strain, BacTiter-Glo luminescence | hit rate 1.3% among 300,000 | AID 1662, 2009 | inhibition, % at 7.5 µM | 6 h;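 active = mean replicate score, as percent of positive control median, at least 50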;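 note: strain carries kanamycin resistance gene driven by streptokinase promoter and grows in 40 µg/ml kanamycin; loss of luminescence reflects streptokinase promoter inhibition or plain growth inhibition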
NALP1 yeast inh – NALP1 inflammasome inhibitors in reconstituted yeast, colorimetric, S. cerevisiae, triplicate retest. S. cerevisiae NALP1/ASC/caspase-1 growth, X-gal OD620, 72 h. inhibition, % at 10 µM. hit rate 0.61% among 280,000. AID 2071, 2009; in the data active = inhibition mostly above about 24%, no sharp cut-off; inactive = mostly below about 32%
TIM10 inh – growth inhibitors of isogenic TIM10 control yeast, primary screen, counter-screen for tim10-1 yeast inhibitor project, luminescence, uHTS. S. cerevisiae TIM10 strain growth, BacTiter-Glo luminescence, 24 h. inhibition, % at 10 µM. hit rate 1.4% among 330,000. AID 463195, 2010;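 active = inhibition of 40% or more at the single tested concentration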;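 note: wild-type TIM10 isogenic control strain grown at permissive 25 °C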
tim10-1 confirm – growth inhibitors of tim10-1 mutant yeast, confirmation, single concentration, luminescence, S. cerevisiae. AID 463213, 2010. hit rate 56% among 7,400. shares compounds with tim10-1 inh. S. cerevisiae tim10-1 ts strain growth, BacTiter-Glo, 24 h. inhibition, % at 20 µM;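 active = inhibition of yeast growth at or above a set limit in either of two repeat tests at 20 µM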;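 note: tim10-1 mutant grown at permissive 25 °C to find synthetic lethal compounds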
Each line names hits and unclear results; the compound was inactive in the other large screens (follow-up assays come after a bar, where shown). Sampled rows, rich in hits. Any-hit rate of the full collection: about 4.8%.

CC[C@@H](C(=O)[C@@H](C)[C@@H](O)[C@H](C)[C@@H]1O[C@@H]([C@@H](CC)C(=O)O)CC[C@@H]1C)[C@H]1O[C@]2(C=C[C@@H](O)[C@]3(CC[C@@](C)([C@H]4CC[C@](O)(CC)[C@H](C)O4)O3)O2)[C@H](C)C[C@@H]1C	none (no result: tim23-1 inh, tim10-1 inh, SKKanGAS inh, NALP1 yeast inh, TIM10 inh)
CC(=O)Nc1nnc(C2=COCCO2)o1	none (no result: PfHsp90 set2)
O=C(COc1ccc(/C=C\[N+](=O)[O-])cc1)N1CCOCC1	none
COC(=O)c1ccsc1NC(=O)CCS(=O)(=O)c1ccccc1	tim10-1 inh 41.5 | tim10-1 confirm inactive
C/C(=N\NC(=O)C1COc2ccccc2O1)c1cc2ccccc2o1 (stereo not given)	none
CCC1=NN2C(=N)/C(=C\c3cccn3-c3cccc(Cl)c3)C(=O)N=C2S1	tim10-1 inh 46 | tim10-1 confirm 37
N#CC(CC(=O)c1ccc(F)cc1)c1ccc2c(c1)OCO2 (stereo not given)	tim10-1 inh 41 | tim10-1 confirm 31
COc1ccc(C2NC(=S)NC3=C2CCc2cc(OC)ccc23)cc1 (stereo not given)	tim10-1 inh 54.3 | tim10-1 confirm 40.3
CN(C(=O)Cn1cccc1C1=NC(c2ccccc2)CO1)c1ccccc1 (stereo not given)	tim10-1 inh 41.6 | tim10-1 confirm inactive
COc1ccc2nc(NC(=O)C3=NN(c4ccccc4)C(=O)CC3)sc2c1	tim10-1 inh 43 | tim10-1 confirm inactive
CC(=O)c1ccc(NC(=S)NN2C(C)CCCC2C)cc1 (stereo not given)	none (no result: PfHsp90 set2)
CCn1c(=O)c2c(nc(SCC(=O)Nc3ccccc3)n2C)n(C)c1=O	none
Cc1cnc(NC(=O)CSc2nc3ccccc3c(=O)[nH]2)s1	none
O=C(CCNc1ccc(Cc2ccncc2)cc1)c1cccc([N+](=O)[O-])c1	tim10-1 inh 43 | tim10-1 confirm 34
O=C1/C(=C/c2cccnc2)SC(=S)N1NS(=O)(=O)c1ccccc1	none
COC(=O)CN(c1cc(Cl)ccc1OC)S(=O)(=O)c1ccc(C)cc1	none (no result: NALP1 yeast inh)
Cc1cccc(C)c1OCc1cc(C(=O)N2CCN3CCCC3C2)no1 (stereo not given)	none
Cc1cccc(/C=N/n2c(COc3ccccc3)n[nH]c2=S)c1	tim10-1 inh 43 | tim10-1 confirm 37
O=C(O)COc1ccccc1/C=N/n1c(C2CCCCC2)n[nH]c1=S	none
S=c1[nH]nc(-c2ccccc2)n1/N=C/c1ccc(-c2ccccc2Cl)o1	tim10-1 inh 45 | tim10-1 confirm inactive
COc1ncccc1C(=O)NC1CCCc2c1cnn2-c1cc(C)cc(C)c1 (stereo not given)	tim10-1 inh 48.1 | tim10-1 confirm inactive
COc1ccc(/C=C/C(=O)NC(=S)Nc2ccc(C(=O)O)cc2)cc1	none (no result: tim23-1 inh, tim10-1 inh, TIM10 inh)
CC(=O)Nc1ccc(-c2ccc(NC(C)=O)cc2)cc1	none
CC(C)OC(=O)c1ccc(NC(=O)Cn2c(-c3nonc3N)nc3ccccc32)cc1	none
CC(C)(C)c1ccc(C(=O)NNc2cc(N3CCCCC3)nc(N3CCCCC3)n2)cc1	tim10-1 inh 40.1 | tim10-1 confirm 35.9
COc1ccc(C(=O)/C=C/c2ccccc2)c(OC)c1	tim10-1 inh 40.2 | tim10-1 confirm inactive
COc1ccc([C@@H]2CC(=O)c3c(O)cc(O)cc3O2)cc1O	none (no result: SKKanGAS inh, NALP1 yeast inh)
CCCCCCC(=O)c1c(C)[nH]c(C(=O)OCC)c1C	tim10-1 inh 40 | tim10-1 confirm inactive
COc1cc(NC(=O)CSc2nnnn2C2CCCC2)cc(OC)c1	tim10-1 inh 97.2 | tim10-1 confirm inactive
O=C(NCCc1ccccc1)c1ccco1	none
O=C(CNC(=O)c1ccc2ccccc2c1)NCc1ccccc1F	none
CN1CCN(c2ccc(Cl)cc2NC(=O)c2ccc(S(=O)(=O)N(C)C)cc2)CC1	none
Cc1cccc(OCC(=O)Nc2ccccc2N2CCN(C(=O)C(C)C)CC2)c1C	tim10-1 inh 48 (no result: PfHsp90 set2) | tim10-1 confirm 30
CC(C)(C)n1nnnc1C(c1ccccn1)N(Cc1ccccc1)Cc1ccc(Cl)cc1 (stereo not given)	tim10-1 inh 50.5 | tim10-1 confirm 31.0
